Experimental data reported in PubChem BioAssay (EPA / NIEHS).
Records with an inconclusive call do not appear. Activity calls are given as the source filed them. The calls were made as follows, unless noted: active = hit-call score of the fitted dose curve at least 0.9, where 1 is the maximum; inactive = score below 0.9.

Assays:
[1] = ATG_NFI_CIS: Attagene CIS-FACTORIAL HepG2 Assay for human Nuclear Factor I (NFI) (AID 2282989); conditions: HepG2 cis-regulatory reporter, NFI response element transcription; actives raise or lower the signal
Outline: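 Transfected HepG2 liver cells, exposed 24 h, supplied total RNA for oligo(dT) reverse transcription and reporter-specific PCR. Labelled, HpaI-cut fragments were sized by capillary electrophoresis; DMSO set the baseline for bidirectional fitting.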

[2] = target: Myc proto-oncogene protein (Homo sapiens) (UniProt P01106); assay: ATG_Myc_CIS: Attagene CIS-FACTORIAL HepG2 Assay for human Myelocytomatosis (Myc) Proto-Oncogene Transcription Factor (AID 2282990); conditions: HepG2, Attagene cis-reporter transcription factor activity; actives raise or lower the signal
Chain of Myc proto-oncogene protein (Homo sapiens) (P01106 whole entry, looked up): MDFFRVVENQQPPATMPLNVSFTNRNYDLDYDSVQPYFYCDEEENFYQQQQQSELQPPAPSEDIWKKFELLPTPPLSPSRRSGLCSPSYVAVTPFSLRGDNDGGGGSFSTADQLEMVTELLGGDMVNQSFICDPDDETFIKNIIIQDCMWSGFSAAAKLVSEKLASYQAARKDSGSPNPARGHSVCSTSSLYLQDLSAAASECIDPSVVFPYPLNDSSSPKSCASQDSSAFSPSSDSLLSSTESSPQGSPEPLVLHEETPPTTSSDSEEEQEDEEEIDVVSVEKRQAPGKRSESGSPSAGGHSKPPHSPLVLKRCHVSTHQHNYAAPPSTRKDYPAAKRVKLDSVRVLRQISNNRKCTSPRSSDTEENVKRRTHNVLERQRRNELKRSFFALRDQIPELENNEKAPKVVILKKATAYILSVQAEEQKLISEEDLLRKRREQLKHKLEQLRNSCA
Outline: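 DMSO-normalised, bidirectionally fitted reporter mRNA signal. HepG2 cells transfected with cis reporter constructs, treated 24 h; transcripts detected by RT-PCR, 6-FAM primer extension and CE.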

[3] = ATG_NF_kB_CIS: Attagene CIS-FACTORIAL HepG2 Assay for human Nuclear Factor Kappa B (NF-kB) (AID 2282991); conditions: HepG2 Attagene cis-factorial NF-kB reporter mRNA; actives raise or lower the signal
Outline: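 Measures mRNA induction of an NF-kB-responsive cis-element reporter in HepG2 cells transfected with multiple reporter units, sampled 24 h post-dosing; quantified by fluorescence after RT-PCR and capillary electrophoresis, fitted for activation or inhibition against DMSO.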

[4] = ATG_Oct_MLP_CIS: Attagene CIS-FACTORIAL HepG2 Assay for human Octamer-Binding Transcription Factor (Oct) (AID 2282993); conditions: HepG2 Attagene cis-factorial Oct reporter, mRNA; actives raise or lower the signal
Outline: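 Using HepG2 cells bearing transfected cis-reporter constructs, mRNA induction was read after 24 h by fluorescent RT-PCR and capillary electrophoresis, with DMSO defining baseline for gain- or loss-of-signal fits.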

[5] = target: human Peroxisome Proliferator-activated Receptor alpha (PPARa), PPARA (gene 5465) (UniProt Q07869); assay: ATG_PPARa_TRANS: Attagene TRANS-FACTORIAL HepG2 Assay for human Peroxisome Proliferator-activated Receptor alpha (PPARa) (AID 2283001; active = hit-call score of the fitted dose curve at least 0.9, where 1 is the maximum;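 as to AC50: potency for gain of reporter signal over DMSO so agonist or activator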)
Chain of human Peroxisome Proliferator-activated Receptor alpha (PPARa), PPARA (gene 5465) (Q07869 whole entry, looked up): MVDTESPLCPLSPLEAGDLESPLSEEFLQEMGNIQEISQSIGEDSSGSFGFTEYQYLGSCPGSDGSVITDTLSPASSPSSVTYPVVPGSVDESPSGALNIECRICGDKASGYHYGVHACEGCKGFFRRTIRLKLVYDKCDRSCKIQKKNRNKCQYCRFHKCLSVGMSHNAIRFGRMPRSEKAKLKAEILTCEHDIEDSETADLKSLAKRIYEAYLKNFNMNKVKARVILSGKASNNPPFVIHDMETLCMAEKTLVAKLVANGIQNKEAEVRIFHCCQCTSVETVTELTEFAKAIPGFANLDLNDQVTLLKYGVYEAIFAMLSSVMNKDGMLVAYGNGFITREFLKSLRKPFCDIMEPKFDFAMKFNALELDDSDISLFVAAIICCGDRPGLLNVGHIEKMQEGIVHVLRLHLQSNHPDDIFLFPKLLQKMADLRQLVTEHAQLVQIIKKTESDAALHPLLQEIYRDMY
Outline: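 Cells (HepG2) are transfected with multiple reporter transcription units, exposed to chemical for 24 h, then total RNA is reverse-transcribed and amplified. Labelled products are quantified by capillary electrophoresis; induction is referenced to DMSO.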

[6] = target: human Peroxisome Proliferator-activated Receptor delta (PPARd), PPARD (gene 5467) (UniProt Q03181); assay: ATG_PPARd_TRANS: Attagene TRANS-FACTORIAL HepG2 Assay for human Peroxisome Proliferator-activated Receptor delta (PPARd) (AID 2283002; active = hit-call score of the fitted dose curve at least 0.9, where 1 is the maximum)
Chain of human Peroxisome Proliferator-activated Receptor delta (PPARd), PPARD (gene 5467) (Q03181 whole entry, looked up, the tested form may be a part): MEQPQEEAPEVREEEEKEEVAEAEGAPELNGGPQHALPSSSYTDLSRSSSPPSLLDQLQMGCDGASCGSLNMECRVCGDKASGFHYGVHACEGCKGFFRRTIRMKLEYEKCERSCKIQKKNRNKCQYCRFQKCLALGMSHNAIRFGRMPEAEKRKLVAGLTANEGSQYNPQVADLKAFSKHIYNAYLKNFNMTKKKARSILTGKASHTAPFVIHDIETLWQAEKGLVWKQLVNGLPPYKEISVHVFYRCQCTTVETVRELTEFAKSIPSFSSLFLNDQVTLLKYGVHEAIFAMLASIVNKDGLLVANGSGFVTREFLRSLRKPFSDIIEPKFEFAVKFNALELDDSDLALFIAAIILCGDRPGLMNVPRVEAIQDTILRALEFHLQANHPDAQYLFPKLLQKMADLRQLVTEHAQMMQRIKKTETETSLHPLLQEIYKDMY
Outline: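 Measured quantity: GAL4-UAS reporter transcript induction in HepG2 after 24 h chemical dosing, with NR-Gal4 chimeras supplied by transient transfection. Detection by RT-PCR and capillary electrophoresis; upward fit against DMSO.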

[7] = target: Peroxisome proliferator-activated receptor gamma (Homo sapiens) (UniProt P37231); assay: ATG_PPARg_TRANS: Attagene TRANS-FACTORIAL HepG2 Assay for human Peroxisome Proliferator-activated Receptor-gamma (PPARg) (AID 2283007; active = hit-call score of the fitted dose curve at least 0.9, where 1 is the maximum)
Chain of Peroxisome proliferator-activated receptor gamma (Homo sapiens) (P37231 whole entry, looked up, the tested form may be a part): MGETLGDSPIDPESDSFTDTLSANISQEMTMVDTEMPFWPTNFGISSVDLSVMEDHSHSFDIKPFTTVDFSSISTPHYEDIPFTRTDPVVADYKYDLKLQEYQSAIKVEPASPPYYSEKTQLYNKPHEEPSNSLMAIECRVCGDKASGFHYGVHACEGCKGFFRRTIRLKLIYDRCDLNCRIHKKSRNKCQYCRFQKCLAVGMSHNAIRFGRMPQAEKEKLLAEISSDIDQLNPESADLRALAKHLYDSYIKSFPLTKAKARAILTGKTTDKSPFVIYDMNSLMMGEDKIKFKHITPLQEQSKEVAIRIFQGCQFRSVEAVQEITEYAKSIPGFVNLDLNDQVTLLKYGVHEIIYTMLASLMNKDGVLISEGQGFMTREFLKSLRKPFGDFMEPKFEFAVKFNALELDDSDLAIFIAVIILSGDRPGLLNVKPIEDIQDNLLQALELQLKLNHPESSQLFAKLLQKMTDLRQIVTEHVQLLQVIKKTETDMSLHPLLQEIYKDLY
Outline: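 Gain-of-signal endpoint relative to DMSO, derived from reporter mRNA levels quantified by RT-PCR and capillary electrophoresis. Cells were HepG2 transiently expressing a chimeric NR-Gal4 construct with GAL4-UAS reporters, exposed to chemicals for 24 h.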

[8] = target: Nuclear receptor subfamily 1 group I member 2 (Homo sapiens) (UniProt O75469); assay: ATG_PXR_TRANS: Attagene TRANS-FACTORIAL HepG2 Assay for human Pregnane X Receptor (PXR) (AID 2283008; active = hit-call score of the fitted dose curve at least 0.9, where 1 is the maximum)
Chain of Nuclear receptor subfamily 1 group I member 2 (Homo sapiens) (O75469 whole entry, looked up, the tested form may be a part): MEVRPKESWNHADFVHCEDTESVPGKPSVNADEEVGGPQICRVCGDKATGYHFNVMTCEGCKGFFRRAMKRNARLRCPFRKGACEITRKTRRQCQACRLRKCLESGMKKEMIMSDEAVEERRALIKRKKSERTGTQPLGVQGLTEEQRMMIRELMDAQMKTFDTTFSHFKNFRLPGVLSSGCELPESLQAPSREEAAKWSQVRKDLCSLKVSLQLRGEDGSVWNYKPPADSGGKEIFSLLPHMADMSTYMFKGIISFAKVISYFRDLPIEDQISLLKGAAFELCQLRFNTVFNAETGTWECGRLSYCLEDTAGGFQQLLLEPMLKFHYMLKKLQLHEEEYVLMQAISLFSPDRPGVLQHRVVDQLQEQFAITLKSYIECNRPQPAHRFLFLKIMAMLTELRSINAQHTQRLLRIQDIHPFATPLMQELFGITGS
Outline: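 Transactivation by exogenous PXR–GAL4 fusion measured as reporter transcript induction after 24 h compound treatment of transfected human HepG2 cells. Read-out via RT-PCR and capillary electrophoresis of labelled fragments, fitted upward relative to DMSO.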

[9] = target: Cellular tumor antigen p53 (Homo sapiens) (UniProt P04637); assay: ATG_p53_CIS: Attagene CIS-FACTORIAL HepG2 Assay for human p53 Transcription Factor (AID 2282994); conditions: HepG2 p53 cis-element reporter, Attagene mRNA; actives raise or lower the signal
Chain of Cellular tumor antigen p53 (Homo sapiens) (P04637 whole entry, looked up): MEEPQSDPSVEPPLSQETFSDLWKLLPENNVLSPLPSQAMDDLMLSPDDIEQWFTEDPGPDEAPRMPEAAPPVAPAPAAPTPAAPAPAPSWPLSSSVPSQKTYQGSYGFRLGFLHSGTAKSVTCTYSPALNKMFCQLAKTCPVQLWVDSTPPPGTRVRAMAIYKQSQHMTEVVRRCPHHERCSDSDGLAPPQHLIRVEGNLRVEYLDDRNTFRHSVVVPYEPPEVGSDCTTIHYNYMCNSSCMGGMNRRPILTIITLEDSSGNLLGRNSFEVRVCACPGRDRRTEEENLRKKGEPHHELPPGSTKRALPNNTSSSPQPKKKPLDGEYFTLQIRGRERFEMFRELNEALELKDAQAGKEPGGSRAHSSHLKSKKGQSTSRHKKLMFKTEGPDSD
Outline: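 Endogenous p53 activity read in transiently transfected HepG2 from a cis-element-driven reporter transcript after 24 h exposure. RNA reverse-transcribed, PCR-amplified, fluorescently labelled and sized by capillary electrophoresis; gain or loss fitted against DMSO baseline.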

[10] = BSK_3C_TissueFactor: BioMAP Diversity Plus: 3C Assay for Tissue Factor Biomarker Activity (AID 2282997); conditions: BioMAP 3C HUVEC, tissue factor biomarker readout; actives raise or lower the signal
Outline: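 Tissue Factor measured by ELISA, 24 h after treatment of primary HUVEC in the BioMAP 3C setting.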

[11] = BSK_3C_uPAR: BioMAP Diversity Plus: 3C Assay for Urokinase-type plasminogen activator receptor (uPAR) Biomarker Activity (AID 2282998); conditions: BioMAP 3C HUVEC, uPAR biomarker ELISA; actives raise or lower the signal
Outline: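 In this endothelial cell-based assay, human umbilical vein primary cells were treated with chemicals and harvested at 24 h. uPAR was quantified using ELISA, with gains or losses fitted relative to DMSO controls.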

[12] = BSK_3C_VCAM1: BioMAP Diversity Plus: 3C Assay for Vascular cell adhesion molecule 1 (VCAM1) Biomarker Activity (AID 2282999); conditions: BioMAP 3C HUVEC, VCAM1 ELISA, cytokine-stimulated; actives raise or lower the signal
Outline: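 Vascular primary endothelium (human umbilical vein) was exposed to chemicals and assayed 24 h later. VCAM-1 levels came from ELISA, with DMSO serving as baseline for bidirectional fitting.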

[13] = BSK_4H_Eotaxin3: BioMAP Diversity Plus: 4H Assay for Eotaxin 3 Biomarker Activity (AID 2283000); conditions: primary human endothelial cells (HUVEC); actives raise or lower the signal
Outline: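 Eotaxin-3 (CCL26) levels were measured by ELISA in HUVEC primary cultures 24 h post-dosing. Gain or loss of signal was fitted in both directions, with DMSO serving as baseline and negative control.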

[14] = read-out: Intercellular Adhesion Molecule 1 (ICAM1), ICAM1 (gene 3383); assay: BSK_3C_ICAM1: BioMAP Diversity Plus: 3C Assay for Intercellular Adhesion Molecule 1 (ICAM1) Biomarker Activity (AID 2283003); conditions: primary human endothelial cells (HUVEC); actives raise or lower the signal
Outline: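 ELISA readout of ICAM1 in human umbilical vein endothelial cells in the 3C system, taken 24 h post-dose. Gain or loss of signal versus DMSO was fitted in both directions, with SRB total-protein staining run in parallel.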

[15] = BSK_3C_Proliferation: Cell Proliferation Assessment in the BioMAP Diversity Plus: 3C Assay (AID 2283006); conditions: primary human endothelial cells (HUVEC);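 as to AC50: potency may reflect either rise or fall in cell number versus DMSO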
Outline: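 Proliferation as total protein: sulforhodamine B (0.1%) stain of TCA-fixed subconfluent human umbilical vein endothelial cells, absorbance 560 nm, 48 h after dosing. Activity fitted in both directions against DMSO baseline.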

[16] = target: human Retinoic Acid Receptor gamma (RARg), RARG (gene 5916) (UniProt P13631); assay: ATG_RARg_TRANS: Attagene TRANS-FACTORIAL HepG2 Assay for human Retinoic Acid Receptor gamma (RARg) (AID 2283009; active = hit-call score of the fitted dose curve at least 0.9, where 1 is the maximum)
Chain of human Retinoic Acid Receptor gamma (RARg), RARG (gene 5916) (P13631 whole entry, looked up, the tested form may be a part): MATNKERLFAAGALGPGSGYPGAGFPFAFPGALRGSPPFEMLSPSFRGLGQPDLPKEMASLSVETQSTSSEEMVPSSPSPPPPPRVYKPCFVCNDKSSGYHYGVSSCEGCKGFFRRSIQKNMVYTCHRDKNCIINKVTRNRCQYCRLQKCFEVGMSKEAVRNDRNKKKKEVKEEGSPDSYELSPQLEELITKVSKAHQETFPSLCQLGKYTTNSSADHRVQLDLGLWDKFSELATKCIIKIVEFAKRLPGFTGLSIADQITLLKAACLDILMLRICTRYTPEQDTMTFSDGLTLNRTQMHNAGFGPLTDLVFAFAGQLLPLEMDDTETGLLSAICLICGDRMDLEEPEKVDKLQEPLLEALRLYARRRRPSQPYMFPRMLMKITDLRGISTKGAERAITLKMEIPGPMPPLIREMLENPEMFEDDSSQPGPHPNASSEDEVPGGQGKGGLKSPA
Outline: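 Transactivation of exogenous RARg-Gal4 fusion measured as reporter transcript induction after 24 h in transfected HepG2 cells. RNA reverse-transcribed, amplified, fluorescently labeled and resolved by capillary electrophoresis; increase relative to DMSO.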

[17] = target: Retinoic acid receptor alpha (Homo sapiens) (UniProt P10276); assay: ATG_RARa_TRANS: Attagene TRANS-FACTORIAL HepG2 Assay for human Retinoic Acid Receptor alpha (RARa) (AID 2283005; active = hit-call score of the fitted dose curve at least 0.9, where 1 is the maximum)
Chain of Retinoic acid receptor alpha (Homo sapiens) (P10276 whole entry, looked up, the tested form may be a part): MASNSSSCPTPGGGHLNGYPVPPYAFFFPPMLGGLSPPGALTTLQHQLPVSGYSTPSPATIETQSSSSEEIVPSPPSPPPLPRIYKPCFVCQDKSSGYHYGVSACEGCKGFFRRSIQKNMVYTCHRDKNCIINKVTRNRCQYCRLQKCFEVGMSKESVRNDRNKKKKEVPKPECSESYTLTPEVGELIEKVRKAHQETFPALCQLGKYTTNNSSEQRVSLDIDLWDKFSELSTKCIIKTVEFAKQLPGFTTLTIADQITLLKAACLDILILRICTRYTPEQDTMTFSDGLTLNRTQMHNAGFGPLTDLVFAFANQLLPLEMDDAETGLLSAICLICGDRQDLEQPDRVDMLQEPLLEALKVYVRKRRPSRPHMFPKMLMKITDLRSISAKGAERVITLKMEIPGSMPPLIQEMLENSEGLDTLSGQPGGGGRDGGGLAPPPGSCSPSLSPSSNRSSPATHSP
Outline: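 HepG2 cells transiently transfected with multiple reporter units expressing chimeric RARα-GAL4 fusion, with GAL4-UAS-driven reporters. After 24 h compound exposure, reporter mRNA induction quantified by RT-PCR and capillary electrophoresis with fluorescent labeling; gain-of-signal fitted relative to DMSO control.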

[18] = ATG_NRF2_ARE_CIS: Attagene CIS-FACTORIAL HepG2 Assay for human Nuclear Factor Erythroid 2 Related Factor 2 (NFR2) response to Antioxidant Response Elements (ARE) (AID 2282992); conditions: HepG2 Attagene ARE/NRF2 reporter, transcription factor activity; actives raise or lower the signal
Outline: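 Endogenous transcription factor activity read out as reporter transcript levels (RT-PCR plus capillary electrophoresis, fluorescence) in transiently transfected HepG2 cells. Measured at 24 h after dosing; gain or loss of signal fitted versus DMSO.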

[19] = target: human Retinoic Acid Receptor beta (RARb), RARB (gene 5915) (UniProt P10826); assay: ATG_RARb_TRANS: Attagene TRANS-FACTORIAL HepG2 Assay for human Retinoic Acid Receptor beta (AID 2283004; active = hit-call score of the fitted dose curve at least 0.9, where 1 is the maximum)
Chain of human Retinoic Acid Receptor beta (RARb), RARB (gene 5915) (P10826 whole entry, looked up, the tested form may be a part): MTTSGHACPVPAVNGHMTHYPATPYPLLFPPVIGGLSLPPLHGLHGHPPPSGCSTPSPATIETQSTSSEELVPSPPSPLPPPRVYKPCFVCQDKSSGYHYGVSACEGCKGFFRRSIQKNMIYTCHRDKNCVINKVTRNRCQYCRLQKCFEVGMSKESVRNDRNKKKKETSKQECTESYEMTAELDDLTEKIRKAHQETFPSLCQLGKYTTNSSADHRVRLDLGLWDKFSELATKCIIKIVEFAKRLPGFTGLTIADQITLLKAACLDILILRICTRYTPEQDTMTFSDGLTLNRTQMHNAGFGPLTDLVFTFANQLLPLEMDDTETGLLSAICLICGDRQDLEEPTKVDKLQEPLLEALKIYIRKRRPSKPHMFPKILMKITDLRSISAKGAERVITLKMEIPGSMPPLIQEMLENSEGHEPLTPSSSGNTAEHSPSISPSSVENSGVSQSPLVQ
Outline: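 HepG2 cells were transiently transfected with GAL4-UAS reporter units that report activity of exogenous chimeric NR-Gal4 proteins, then exposed to compound for 24 h. Reporter mRNA was quantified by RT-PCR with capillary electrophoresis fluorescence, as gain of signal over DMSO.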

Measured: AC50

Clc1ccc2c(c1)C(N1CCNCC1)=Nc1ccccc1O2
inactive: [1] | [2] | [3] | [7]
active: [4] 47 µM | [5] 53.9 µM | [6] 52.9 µM | [8] 44.1 µM

CC1CCC(C(C)CS)CC1S (centres undefined)
active: [2] 52.4 µM | [4] 26.1 µM | [9] 52.6 µM | [10] 36.7 µM | [12] 30 µM | [13] 30.3 µM | [5] 53.7 µM | [14] 27.4 µM | [15] 25.7 µM | [8] 2.84 µM
inactive: [1] | [3] | [11] | [6] | [16]

CC1(C)C(=O)N(Br)C(=O)N1Cl
inactive: [1] | [2] | [3] | [4] | [9] | [5] | [6] | [17]

O=S(=O)(O)NC1CCCCC1
inactive: [1] | [2] | [3] | [18] | [5] | [19] | [8]

CC(C)(C)c1n[nH]c(=S)n(N)c1=O
inactive: [1] | [2] | [3] | [9] | [5] | [8]

O=C1c2ccccc2C(=O)N1SC1CCCCC1
inactive: [1] | [2] | [3] | [5] | [6] | [8]
active: [9] 167 µM

COc1cc(C(C)(C)C)c(O)c(C(C)(C)C)c1
inactive: [1] | [2] | [3] | [4] | [6] | [7] | [8]

CSc1nnc(C(C)(C)C)c(=O)[nH]1
inactive: [1] | [2] | [3] | [18] | [9] | [5] | [7] | [8]

COc1cc(C=O)ccc1OC(=O)C(C)C
not listed: [5] | [6] | [10] | [16] | [17] | [18]
inactive: all other assays above

C=C(C)[C@@H]1CC[C@@H](C)C[C@@H]1O
inactive: [1] | [2] | [18] | [4] | [9]

CCCCC[Si](OCC)(OCC)OCC
active: [8] 7.48 µM
inactive: [1] | [2] | [3] | [4] | [17] | [7] | [16]

CCCCCCCCC
inactive: [1] | [2] | [3] | [18] | [9] | [5] | [6]
